# Screens from PubChem.
# ARNT-TACC3 inh: ARNT/TACC3 interaction disruption. AlphaScreen His-ARNT PAS-B/GST-TACC3 binding, luminescence; TACC3 fragment carries E629A point mutation. inhibition, % at 9.99 µM. 390,000 tested, 0.66% active;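 active means mean inhibition of replicates at least 50% and at least half of replicates each reaching 50%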;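 further: 0% = complete ARNT plus TACC3 wells and 100% = ARNT alone without TACC3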
# sPLA2-III inh: Inhibits HGIII-sPLA2 liposome hydrolysis, primary screen; AID 743126; inhibition, % at 12.2 µM; 370,000 tested, 0.56% active; Q9NZ20; QFRET BODIPY PC-A2 liposome hydrolysis, fluorescence;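 active means inhibition above mean plus 3 SD of compounds lying within the high and low control bounds, cut at about 19% in these data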;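 further: 0% = median of test compound wells and 100% = no enzyme DMSO wells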
# Target sequence (Q9NZ20 whole entry, looked up): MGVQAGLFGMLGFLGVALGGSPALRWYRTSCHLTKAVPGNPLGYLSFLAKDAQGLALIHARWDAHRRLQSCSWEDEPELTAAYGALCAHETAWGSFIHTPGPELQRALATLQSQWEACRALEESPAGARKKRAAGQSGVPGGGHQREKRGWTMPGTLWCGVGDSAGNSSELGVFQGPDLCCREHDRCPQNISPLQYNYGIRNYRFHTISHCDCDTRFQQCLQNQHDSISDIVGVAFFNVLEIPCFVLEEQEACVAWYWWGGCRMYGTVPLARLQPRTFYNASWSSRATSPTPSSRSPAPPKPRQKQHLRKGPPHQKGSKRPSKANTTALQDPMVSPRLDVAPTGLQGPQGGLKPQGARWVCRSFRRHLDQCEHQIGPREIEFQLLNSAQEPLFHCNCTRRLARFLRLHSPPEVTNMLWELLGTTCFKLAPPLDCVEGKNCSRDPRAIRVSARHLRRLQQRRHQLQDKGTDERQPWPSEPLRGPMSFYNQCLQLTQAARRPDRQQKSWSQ
# NadD block: NadD (S. aureus) enzyme inhibition | purified NadD enzyme, colorimetric absorbance read-out | AID 602399 | 360,000 tested, 0.78% active | inhibition, % at 20 µM; in the data active means inhibition above about 26%
# Neddyl block: blocks human cullin neddylation. P61081+Q13564. TR-FRET cullin neddylation, biochemical. inhibition, % at 25 µM. 360,000 tested, 0.58% active. AID 651699; in the data active means inhibition above about 36%
# DAGLB inh: blocks human DAGLB lipase activity; Q8NCG7; HEK293T DAGLB membrane lysate, EnzChek fluorogenic substrate; inhibition, % at 5.17 µM; 340,000 tested, 0.059% active; AID 504411; in the data active means inhibition above about 34%;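 further: 0% = enzyme with vehicle and 100% = wells lacking enzyme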
# hGIII sPLA2 conf: human GIII-sPLA2 inhibition, confirmation | shares compounds with sPLA2-III inh | 2,000 tested, 34% active | recombinant hGIII-sPLA2, BODIPY PC-A2 QFRET fluorescence | inhibition, % at 12.2 µM;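 active means mean inhibition across triplicates above the hit cutoff set in the earlier primary screen, cut at about 19% in these data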;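 further: 0% = enzyme with DMSO and 100% = DMSO wells lacking enzyme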
# 535nm interf: 535nm fluorescence interference, HGIII-sPLA2 counter-screen. shares compounds with sPLA2-III inh. AID 743282. BODIPY FL product fluorescence interference, QFRET. 2,000 tested, 8.5% active. inhibition, % at 12.2 µM;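 active means average inhibition above the solvent-only control mean plus 3 SD, cut at about 6% in these data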;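 further: 0% = DMSO with substrate plus product and 100% = DMSO with substrate alone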
# * = called active by the depositor; . = not tested or not shown. An excerpt weighted towards active compounds, which were near 2% of everything screened.
SMILES,ARNT-TACC3 inh,sPLA2-III inh,NadD block,Neddyl block,DAGLB inh,hGIII sPLA2 conf,535nm interf
COc1cccc(-c2cnc3c(c2)C(=O)N([C@H](C)CO)C[C@@H](C)[C@H](CN(C)C(C)=O)O3)c1,-9,.,.,.,.,.,.
Cc1cc(NC(=O)c2cc(-c3ccccc3)on2)no1,-4,-1,-1,-4,-1,.,.
O=C(Nc1ccc2c(c1)OCO2)N[C@@H]1CC[C@H](CCNC(=O)C2CCOCC2)O[C@H]1CO,-1,.,.,.,.,.,.
Cn1cnc(S(=O)(=O)N[C@@H]2CC[C@@H](CC(=O)N3CCN(c4ccccc4)CC3)O[C@@H]2CO)c1,-1,.,.,.,.,.,.
Cc1ccc(NC(=O)NC(=S)NC(=O)c2ccccc2)cc1,-4,23*,0,6,-1,-14,4
C[C@@H]1CN([C@@H](C)CO)C(=O)CCCn2nncc2CO[C@@H]1CN(C)C(=O)Nc1ccccc1C(F)(F)F,-2,21*,1,-1,0,-3,-9
CCC(=O)N1C[C@@H](C)[C@@H](OC)CN(C)C(=O)c2cc(NS(=O)(=O)CC)ccc2OC[C@@H]1C,-6,.,.,.,.,.,.
C[C@H]1CCCCO[C@H](CN(C)Cc2ccc(Cl)c(Cl)c2)[C@@H](C)CN([C@@H](C)CO)C(=O)c2cc(NC(=O)Cc3ccccc3)ccc2O1,-3,.,.,.,.,.,.
COCCn1c(C)cc(C(=O)COC(=O)c2cncc(Br)c2)c1C,.,21*,-4,1,1,6,-8
Clc1ccc(-c2csc(N3CCCCCC3)n2)cc1,0,23*,1,0,-9,27*,6.7*
C=C(C)c1cccc(C(C)(C)NC(=O)Nc2ccccc2OCC)c1,0,21*,-8,5,-8,0,-7
CCCC[C@@H](CNC)NC[C@H](NCCCCC1CCCCC1)C(C)C,4,29*,-4,-8,2,-5,-28
COC(=O)c1cn(NC(=O)c2ccc(OC)c(OC)c2)c(=O)c2ccccc12,-2,4,6,4,-1,.,.
O=C(O)C[C@@H]1C[C@H]2c3cc(NS(=O)(=O)c4ccccc4)ccc3O[C@H]2[C@H](CO)O1,-3,.,.,.,.,.,.
Cc1ccc(C(=O)Nc2nc(C(N)Cc3ccc(C(F)(F)F)cc3)cs2)cc1 (configuration not stated),.,23*,10,2,.,5,-3
COc1cc(-c2nnc(NC(=O)CS(=O)(=O)c3ccc(F)cc3)o2)cc(OC)c1OC,54*,-1,1,3,2,.,.
C[C@H]1CN([C@@H](C)CO)C(=O)c2cccc(NC(=O)Nc3ccc(C(F)(F)F)cc3)c2O[C@H]1CN(C)Cc1ccc2c(c1)OCO2,8,.,.,.,.,.,.
S=C(NCCc1ccccc1)Nc1ncccn1,-1,20*,0,-7,2,10,-3
COc1ccc(/C=N/NC(=O)c2cc(O)c(O)c(O)c2)cc1Cn1cc([N+](=O)[O-])cn1,18,21*,28,-27,5,27*,-10
Cc1nn(C)c(C(=O)NNC(=S)NC2CCCCC2)c1Br,8,23*,1,-6,0,22*,-3
O=C(C1=C[C@@H](c2csc3ccccc23)C[C@@H](OCCCCO)O1)N1CCCCCCC1,-1,.,.,.,.,.,.
O=C(Nc1ccccc1)Nc1ccc2c(c1)[C@H]1C[C@H](CC(=O)N3CCOCC3)O[C@@H](CO)[C@H]1O2,4,.,.,.,.,.,.
Cn1nccc1C(=O)N1CCc2ccccc21,-2,87*,1,-6,0,-1,-1
Cc1ccc(S(=O)(=O)N(C)C)cc1NC(=S)NNC(=O)C1CC1,-1,30*,-4,-11,0,19,-1
CCCn1c(=S)[nH]c2cc(Cl)ccc21,-6,21*,0,-14,-2,9,-5
COc1cccc(OC)c1C(=O)NCCc1ccccc1,-9,21*,-4,-5,-1,-7,-7
CC=Cc1ccc2n(c1=O)C[C@@H]1[C@@H](CO)[C@H](C(=O)NCCC)[C@H]2N1C(=O)C1CCCC1 (mixture of isomers),-14,.,.,.,.,.,.
CCN1CCN(S(=O)(=O)c2ccc(C(=O)Nc3sc4c(c3C(N)=O)CCN(CC)C4)cc2)CC1,-3,-12,0,-11,-2,.,.
C[C@H](CO)N1C[C@H](C)[C@H](CN(C)S(=O)(=O)c2ccccc2)OCCCC[C@H](C)Oc2ccc(NS(=O)(=O)c3cn(C)cn3)cc2C1=O,1,.,.,.,.,.,.
